Test systems include SK-MEL-2 melanoma; SN12C renal; UO-31 renal; TK-10 renal; ACHN renal; A498 renal; CCRF-CEM leukemia; MOLT-4 leukemia; SR leukemia; RPMI-8226 leukemia; OVCAR-8 ovarian; OVCAR-5 ovarian; OVCAR-4 ovarian; SK-OV-3 ovarian; IGROV1 ovarian; OVCAR-3 ovarian; HS 578T breast; NCI/ADR-RES ovarian; EKVX NSCLC; CAKI-1 renal.
Common to all, as to test: NCI-60 one-dose screen, 48 h (100 = growth as untreated, 0 = no growth, -100 = all killed)
Common to all, as to conditions: 10 µM unless noted

The panel holds about 83,000 compounds, 20% with a hit somewhere; the sample as a whole holds those more often.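 Interpretation: 100, growth as untreated; towards 0, rising growth inhibition; 0, no net growth; 0 to -100, cell death. Compounds scoring below 10 were considered active.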 Activity calls are given as the source filed them.

For `COc1cc(-c2nn(-c3ccc(Br)cc3)cc2C(=O)O)ccc1O`, the growth with SK-MEL-2 melanoma is 83.1% (inactive); in the assay with SN12C renal, 109% (inactive); in the assay with UO-31 renal it was 82.4% (inactive); with TK-10 renal, 125% (inactive); with ACHN renal it was 112% (inactive); with A498 renal it was 107% (inactive). Also, the growth in the assay with CCRF-CEM leukemia is 90.1% (inactive); in the assay with MOLT-4 leukemia, 78.7% (inactive); in the assay with SR leukemia, 84.1% (inactive); in the assay on RPMI-8226 leukemia, 95.7% (inactive); with OVCAR-8 ovarian, 105% (inactive); in the assay on OVCAR-5 ovarian, 122% (inactive). Further, the growth in the assay on OVCAR-4 ovarian was 101% (inactive); in the assay with SK-OV-3 ovarian, 100% (inactive); with IGROV1 ovarian, 91.2% (inactive); in the assay with OVCAR-3 ovarian, 101% (inactive); in the assay on HS 578T breast it was 101% (inactive); with NCI/ADR-RES ovarian it was 104% (inactive).

`C=CCSSC1N=CNc2nc[nH]c21` (stereo not given): the growth in the assay on EKVX NSCLC is 93.8% (inactive); in the assay with SN12C renal, 72.9% (inactive); with UO-31 renal, 35.7% (inactive); in the assay on TK-10 renal, 29.5% (inactive); in the assay with ACHN renal it was 42.6% (inactive); in the assay on CAKI-1 renal it was 9.26% (active). Also, the growth was 50.1% (inactive) with A498 renal; 34.9% (inactive) with MOLT-4 leukemia; 13% (inactive) with SR leukemia; -15.1% (active) with RPMI-8226 leukemia; 22.6% (inactive) in the assay on OVCAR-8 ovarian; 42.7% (inactive) in the assay on OVCAR-5 ovarian. For the same compound, the growth with OVCAR-4 ovarian is 34.4% (inactive); in the assay with SK-OV-3 ovarian it was 8.8% (active); with IGROV1 ovarian it was 64.5% (inactive); with OVCAR-3 ovarian it was 32.3% (inactive); in the assay on HS 578T breast it was 54.5% (inactive); in the assay on NCI/ADR-RES ovarian, 26.5% (inactive).

As to `FC(F)(F)c1nc2c(NCc3ccc(-c4ccccc4)cc3)cccc2[nH]1`, the growth was 88.4% (inactive) in the assay on SN12C renal; 57.5% (inactive) with UO-31 renal; 79.2% (inactive) in the assay on TK-10 renal; 81.6% (inactive) in the assay with ACHN renal; 73.7% (inactive) with CAKI-1 renal; 48.7% (inactive) in the assay on A498 renal. Also, the growth was 44.8% (inactive) in the assay with CCRF-CEM leukemia; 9% (active) with MOLT-4 leukemia; 7.78% (active) with SR leukemia; 45% (inactive) in the assay with RPMI-8226 leukemia; 77.2% (inactive) with OVCAR-8 ovarian; 96.1% (inactive) in the assay with OVCAR-5 ovarian. Further, the growth in the assay with OVCAR-4 ovarian was 88.9% (inactive); in the assay with SK-OV-3 ovarian it was 89.1% (inactive); in the assay on IGROV1 ovarian it was 85.8% (inactive); with OVCAR-3 ovarian, 64.9% (inactive); with HS 578T breast, 71.7% (inactive); with NCI/ADR-RES ovarian, 81% (inactive).

On to `CCOC(=O)c1cc(C(=O)c2ccc(O)c(O)c2)n2ccc(-c3ccn4c(C(=O)c5ccc(O)c(O)c5)cc(C(=O)OCC)c4c3)cc12`, for which the growth with SK-MEL-2 melanoma is 103% (inactive); in the assay on SN12C renal it was 94.7% (inactive); in the assay on UO-31 renal, 63.4% (inactive); with TK-10 renal, 83.3% (inactive); in the assay on ACHN renal it was 97.4% (inactive); with A498 renal, 96.6% (inactive). The growth in the assay on CCRF-CEM leukemia is 84.5% (inactive); in the assay with MOLT-4 leukemia, 63.3% (inactive); in the assay on SR leukemia, 62.3% (inactive); in the assay on RPMI-8226 leukemia it was 74.4% (inactive); in the assay on OVCAR-8 ovarian, 91.4% (inactive); in the assay on OVCAR-5 ovarian, 121% (inactive). Further, the growth in the assay on OVCAR-4 ovarian is 86.5% (inactive); in the assay on SK-OV-3 ovarian, 100% (inactive); in the assay with IGROV1 ovarian it was 87.4% (inactive); in the assay with OVCAR-3 ovarian, 101% (inactive); with HS 578T breast it was 85.8% (inactive); in the assay on NCI/ADR-RES ovarian, 102% (inactive).

Regarding `COc1cc(-c2nn(-c3ccc(C)cc3)cc2C(=O)O)ccc1O`, the growth in the assay with SK-MEL-2 melanoma is 93.5% (inactive); in the assay on SN12C renal it was 99.8% (inactive); with UO-31 renal, 74.7% (inactive); with TK-10 renal, 133% (inactive); in the assay on ACHN renal, 97.5% (inactive); in the assay on A498 renal, 110% (inactive). The growth was 97.5% (inactive) in the assay with CCRF-CEM leukemia; 83.2% (inactive) with MOLT-4 leukemia; 85.3% (inactive) in the assay with SR leukemia; 90.9% (inactive) in the assay on RPMI-8226 leukemia; 98.9% (inactive) in the assay on OVCAR-8 ovarian; 113% (inactive) in the assay with OVCAR-5 ovarian. Also, the growth in the assay with OVCAR-4 ovarian is 109% (inactive); with SK-OV-3 ovarian, 94% (inactive); in the assay on IGROV1 ovarian, 94.2% (inactive); in the assay with OVCAR-3 ovarian, 93.4% (inactive); in the assay on HS 578T breast, 103% (inactive); in the assay on NCI/ADR-RES ovarian, 94.5% (inactive).

With `CN1CCN(c2nc(NCCCCNc3ccnc4cc(Cl)ccc34)c3ccccc3n2)CC1`, the growth in the assay on SK-MEL-2 melanoma is 87.3% (inactive); in the assay on SN12C renal, 79.8% (inactive); in the assay on UO-31 renal it was 46.1% (inactive); with TK-10 renal, 73% (inactive); with ACHN renal it was 74.3% (inactive); with A498 renal, 71.1% (inactive). The growth in the assay on CCRF-CEM leukemia is 35.3% (inactive); in the assay with MOLT-4 leukemia, 43.9% (inactive); in the assay with SR leukemia, -26.6% (active); in the assay on RPMI-8226 leukemia it was -8.38% (active); with OVCAR-8 ovarian, 38.3% (inactive); in the assay with OVCAR-5 ovarian, 112% (inactive). The growth with OVCAR-4 ovarian is 68.5% (inactive); with SK-OV-3 ovarian, 104% (inactive); in the assay with IGROV1 ovarian, 78.2% (inactive); with OVCAR-3 ovarian, 76.6% (inactive); with HS 578T breast, 81.1% (inactive); in the assay on NCI/ADR-RES ovarian, 95.3% (inactive).

Turning to `COc1ccc(S(=O)(=O)N2CCCCCC2)cc1NC(=O)c1[nH]c(C)c2c1CCCCC2=O`, the growth in the assay on SK-MEL-2 melanoma was 43.4% (inactive); with SN12C renal, 36.9% (inactive); in the assay with UO-31 renal, 12.1% (inactive); in the assay on TK-10 renal, 15.3% (inactive); in the assay with CAKI-1 renal, 12.7% (inactive); in the assay with A498 renal it was -25.6% (active). Further, the growth in the assay on CCRF-CEM leukemia is 33.7% (inactive); with MOLT-4 leukemia, 30.6% (inactive); in the assay on SR leukemia it was 35.6% (inactive); in the assay on RPMI-8226 leukemia, 10.7% (inactive); in the assay on OVCAR-8 ovarian, 28.5% (inactive); in the assay with OVCAR-5 ovarian, 50.5% (inactive). Moreover, the growth is 37.3% (inactive) in the assay with OVCAR-4 ovarian; 14.1% (inactive) with SK-OV-3 ovarian; 24.2% (inactive) in the assay with IGROV1 ovarian; 30.4% (inactive) in the assay with OVCAR-3 ovarian; 17.5% (inactive) in the assay on HS 578T breast; 29.2% (inactive) in the assay on NCI/ADR-RES ovarian.

On to `N#Cc1cnn(-c2nc3c(Cl)cccc3s2)c1N`, for which the growth with SN12C renal is 88.5% (inactive); with UO-31 renal, 83.2% (inactive); in the assay on TK-10 renal it was 92.7% (inactive); in the assay on ACHN renal, 67.4% (inactive); with CAKI-1 renal it was 82.8% (inactive); in the assay on A498 renal, 97.1% (inactive). Moreover, the growth in the assay with CCRF-CEM leukemia is 91.1% (inactive); in the assay on MOLT-4 leukemia, 92.4% (inactive); in the assay on SR leukemia it was 89.9% (inactive); in the assay on RPMI-8226 leukemia, 95.7% (inactive); in the assay with OVCAR-8 ovarian it was 80.8% (inactive); in the assay with OVCAR-5 ovarian, 108% (inactive). Further, the growth is -4.16% (active) with OVCAR-4 ovarian; 78.1% (inactive) in the assay with SK-OV-3 ovarian; 84% (inactive) in the assay with IGROV1 ovarian; 98.1% (inactive) in the assay with OVCAR-3 ovarian; 84.2% (inactive) in the assay on HS 578T breast; 82% (inactive) in the assay with NCI/ADR-RES ovarian.

As for `CCCCC(=O)OCC1OC(n2cnc3c(=S)nc[nH]c32)C(OC(=O)CCCC)C1OC(=O)CCCC` (stereo not given), the growth was 46.2% (inactive) in the assay with SK-MEL-2 melanoma; 27.4% (inactive) in the assay with SN12C renal; 35% (inactive) in the assay with UO-31 renal; 14.9% (inactive) with TK-10 renal; 17.2% (inactive) in the assay with ACHN renal; 24.8% (inactive) in the assay on A498 renal. Also, the growth is 28.4% (inactive) with CCRF-CEM leukemia; 15.3% (inactive) in the assay on MOLT-4 leukemia; 24.5% (inactive) with SR leukemia; -23.2% (active) in the assay with OVCAR-8 ovarian; 32.3% (inactive) in the assay on OVCAR-5 ovarian; 29.8% (inactive) in the assay with OVCAR-4 ovarian. Further, the growth in the assay on SK-OV-3 ovarian is 19.3% (inactive); in the assay on OVCAR-3 ovarian it was 22% (inactive); in the assay with HS 578T breast, 38.1% (inactive); with NCI/ADR-RES ovarian it was 19.6% (inactive).

For the origin of these results see PubChem BioAssay (NCI).
